FBA Mtb inh – Mtb FBA enzyme inhibitors, primary screen, biochemical, fluorescence, strain H37Rv. Fructose-bisphosphate aldolase (Mycobacterium tuberculosis (strain ATCC 25618 / H37Rv)), …. purified M. tuberculosis FBA, fluorescence read-out. inhibition, % at 1 µM. 360,000 compounds, 2.3% hits; in the data active means inhibition above about 27%;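 further: 0% = vehicle and 100% = reference inhibitor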
Target sequence (P9WQA3 whole entry, looked up): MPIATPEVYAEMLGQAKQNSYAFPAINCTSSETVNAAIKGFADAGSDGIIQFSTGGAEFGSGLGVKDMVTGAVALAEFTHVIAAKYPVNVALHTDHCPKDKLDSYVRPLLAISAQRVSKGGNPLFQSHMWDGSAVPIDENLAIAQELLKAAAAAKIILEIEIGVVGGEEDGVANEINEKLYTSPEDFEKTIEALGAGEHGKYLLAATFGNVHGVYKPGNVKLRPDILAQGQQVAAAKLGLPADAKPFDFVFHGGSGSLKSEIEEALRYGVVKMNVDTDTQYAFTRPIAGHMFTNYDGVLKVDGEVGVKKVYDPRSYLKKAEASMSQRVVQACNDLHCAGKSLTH
BH1578 lux ind – inducers of Vibrio cholerae quorum light production without autoinducers, primary screen, BH1578 luxS cqsA deficient, single point; 350,000 compounds, 0.16% hits; activation, % at 18.7 µM; V. cholerae BH1578 lux reporter, luminescence, 6 h; in the data active means activation mostly above about 9.7%, no sharp cut-off
PrPC surface inh – inhibitors of human cell surface prion protein PrPC, primary screen, cell-based, TR-FRET | inhibition, % at 13.8 µM | 370,000 compounds, 0.43% hits | AID 720596, 2013 | TR-FRET read-out; in the data active means inhibition above about 24%; further: 0% = median of the test wells and 100% = reference compound wells
SARS 3CLpro inh – SARS-CoV 3CLpro protease inhibitors, primary screen, biochemical, quenched FRET. Replicase polyprotein 1ab (Severe acute respiratory syndrome coronavirus), P0C6X7. recombinant SARS-CoV 3CLpro, quenched FRET peptide cleavage. inhibition, % at 6 µM. 290,000 compounds, 0.14% hits; in the data active means inhibition above about 12%
GDH-TPI inh – GDH-TPI coupling enzyme inhibitors, primary screen, artefact control for M. tuberculosis FBA inhibitor project, biochemical, absorbance, full deck. GDH-TPI coupled enzyme counterscreen, NADH absorbance. 360,000 compounds, 1.2% hits. inhibition, % at 4.8 µM; in the data active means inhibition above about 30%;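 further: 0% = DMSO wells and 100% = wells lacking the enzyme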
Starred values were filed as active, the others as inactive; i = inactive; / = no result given; + = active, no number. Shown are actives, neighbours in structure and some others; about 3.9% of the full set was active somewhere.

SMILES | FBA Mtb inh | BH1578 lux ind | PrPC surface inh | SARS 3CLpro inh | GDH-TPI inh
CC(NC(=O)COC(=O)CCN1C(=O)C2CC=CCC2C1=O)c1ccc(Br)cc1 (stereo not drawn) | 3 | -1 | 2 | / | 16
COc1ccc(-c2cn3cccnc3n2)cc1NC(=O)C(C)C | 25 | 3 | -5 | -3 | 34*
O=C(CCS(=O)(=O)c1ccc(F)cc1)N1CCN(c2ccccc2)CC1 | -2 | i | 5 | / | -4
COc1ccc2c(C)cc(SCC#N)nc2c1 | 2 | i | / | 0 | 18
C=C1C(=O)O[C@H]2C[C@@H](C)[C@@H]3C=CC(=O)[C@@]3(C)C[C@H]12 | / | / | 26* | / | /
CCc1nc(SCc2ccccc2C)n[nH]1 | 4 | i | 0 | 4 | 12
NC(=S)c1cc2ccc(O)cc2oc1=O | + | i | -18 | -5 | 16
CCOC(=O)N[C@H](C(=O)N1CCC[C@H]1C(=O)NCCc1ccccc1Cl)C1CCCCC1 | / | / | 5 | / | /
Cc1noc(/C=C/N(C)C)c1S(=O)(=O)N1CCCC(C(=O)NCc2cccs2)C1 (stereo not drawn) | 0 | 1 | 5 | 1 | 38*
Cc1ccc(S(=O)(=O)Nc2cc(C(=O)NCCN3CCCC3)ccc2N2CCCCC2)cc1 | 3 | 1 | -9 | 1 | 9
Cc1n[nH]c(=O)nc1N/N=C/c1ccc(O)c([N+](=O)[O-])c1 | 0 | -1 | -1 | 2 | 43*
COc1ccc(C(=O)N/N=C/c2sc(=O)n(Cc3cccc(C(=O)O)c3)c2Cl)cc1 | -5 | i | -6 | 2 | 36*
Fc1ccc(-c2cn3ccccc3n2)cc1 | 26 | 1 | -2 | 0 | 3
Cc1c(CCC(=O)N2C[C@H]3C[C@@H](C2)c2cccc(=O)n2C3)c(=O)oc2c(C)c(O)ccc12 | 191* | 0 | 7 | / | 8
CCCCCCC(=O)NC1CCCCN(C)C1=O (stereo not drawn) | / | / | 1 | / | /
COc1cc2c(cc1OC)-c1cc(NC3CC3)nc(=O)n1CC2 | 6 | i | 1 | 0 | 37*
COCc1nnc(NC(=O)c2ccc(S(=O)(=O)N3CCCc4ccccc43)cc2)o1 | -1 | 0 | 4 | 5 | 5
O=C1CCCC2=C1C1(CCCC1)N=C(Nc1nc3ccccc3o1)N2 | 1 | i | 1 | / | 12
Cc1[nH]n(-c2ccc([N+](=O)[O-])cc2)c(=O)c1C=NCCN1CCN(C(=O)c2cccc(F)c2)CC1 | -2 | i | -28 | 2 | 34*
CCc1ccc(-n2c(C)nc3cc(C(=O)NCc4cccnc4)ccc32)cc1 | 4 | 0 | 9 | -4 | 2
O=C1/C(=C\c2ccc(Br)cc2)SC(=S)N1NS(=O)(=O)c1ccccc1 | -1 | i | -8 | 5 | -3
COc1ccc(Cn2c(N)c(C#N)c3nc4ccccc4nc32)cc1 | 179* | i | -2 | -5 | 8
Nc1ccc2c(c1)oc1ccccc12 | 57* | i | -1 | -6 | 13
CCCOc1ccc2cc(-c3ccccn3)c(=O)oc2c1 | + | i | -3 | -1 | 14
CC1=C/C(=N\NC(=S)Nc2cccnc2)CC(C)(C)C1 | -1 | 0 | 3 | 3 | -1
SMILES | FBA Mtb inh | BH1578 lux ind | PrPC surface inh | SARS 3CLpro inh | GDH-TPI inh
COc1ccc(-c2cc(C(F)(F)F)nc(SCC(=O)N(C)Cc3cn(C)nc3C)n2)cc1OC | 13 | 0 | -6 | 1 | 41*
CCN(C(=O)COC(=O)/C=C/c1ccc(O)c(OC)c1)C1CCS(=O)(=O)C1 (stereo not drawn) | 2 | 0 | -4 | 2 | 12
COc1ccc(NC(=O)CN2CCN(c3ccccn3)CC2)cc1Cl | + | i | 0 | 3 | -3
O=C(NCCc1cccs1)Nc1ccc2nc([C@@H]3O[C@H](CO)[C@@H](O)[C@H]3O)[nH]c2c1 | 2 | 0 | 9 | / | 1
CS(=O)(=O)c1ccc2nc(NC(=O)c3cc4ccccc4o3)sc2c1 | 5 | -1 | 0 | 1 | 47*
CCCCc1cc(=O)oc2cc(OCC(=O)N3CCC(C(N)=O)CC3)ccc12 | 24 | 0 | 0 | -1 | 6
COc1ccc(CNCc2c(O)c(Cl)cc3c(C)c(C)c(=O)oc23)c(OC)c1 | + | -1 | -7 | -3 | 18
CCCc1cc(C(F)(F)F)c(C#N)c(=O)[nH]1 | 156* | i | -6 | 4 | 11
CN(c1ccccc1)S(=O)(=O)c1ccc(C(=O)NCc2ccccc2F)cc1 | 2 | i | 12 | / | 10
Cc1[nH]n(-c2ccc([N+](=O)[O-])cc2)c(=O)c1C=NCCN1CCN(C(=O)c2ccc(F)cc2)CC1 | 5 | 7 | 3 | -1 | -7
CC(C)C1Oc2cc3oc(=O)ccc3cc2C1=O (stereo not drawn) | 115* | i | -3 | 0 | 16
N#Cc1c(N2CCCCC2)nc(N2CCCCC2)c2c1CCN(Cc1ccccc1)C2 | 12 | 0 | -10 | -2 | 19
CCCOc1ccc(C(=O)Nc2ccc3c(c2)OCCO3)cc1 | 2 | 1 | 6 | -9 | 10
COc1ccc2c(c1)/C(=N/N1C(=O)c3ccccc3C1=O)C(=O)N2 | / | / | / | 2 | /
O=C(Cc1ccccc1)Nc1ccc2oc(-c3cccnc3)nc2c1 | 112* | / | 7 | 0 | 4
O=C(N/N=C/C(Cl)=C\c1ccccc1)c1cnccn1 | 4 | i | -4 | 3 | 66*
CCCCNC(=O)C[C@H]1C[C@@]2(C(=O)OC)C(=C[C@H](C(C)C)O[C@@H]2C2CC2)N(Cc2cccc3ccccc23)C1=O | / | / | 21 | / | /
Fc1ccc(-c2nc3ccc(Cl)cn3c2Cc2cccc(F)c2)cc1 | 6 | / | -6 | / | /
COc1ccc(/C=N/NC(=O)c2cccnc2)cc1COc1ccc(NC(C)=O)cc1 | -8 | i | 3 | 1 | 31*
COc1ccc(C(=O)N/C(=C\c2cn(C)c3ccccc23)C(=O)NCCCn2ccnc2)cc1 | -1 | 0 | -13 | -2 | 41*
COc1ccc(-c2nc(C#N)c(NCc3ccc(C)cc3)o2)cc1OC | 144* | i | 5 | 1 | 3
COc1cc(NC(=O)c2cccs2)ccc1NC(=O)c1ccco1 | 2 | i | -8 | -2 | 35*
CC(=O)Nc1cccc2c1Cc1cc([N+](=O)[O-])ccc1-2 | 1 | -1 | -43 | / | 40*
Cc1cc(=O)oc2cc(OCC(=O)NCc3ccccn3)ccc12 | 14 | -3 | 3 | -3 | 6
